The values that follow come from PubChem BioAssay.

Activity calls are given as the source filed them. Unless noted, how the calls were made is not given here.

A short description of assay [1]: compounds binding Alexa647 anti-His antibody – biochemical, small-molecule microarray, 635 nm fluorescence, artefact control for SMM control protein annotation, primary screen (AID 1128).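 Further: score merges feature fluorescence with signal-to-noise for each printed compound spot.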 The conditions noted are these: higher = more signal.
In assay [2] the test system is Human papillomavirus type 1a E7 protein (residues 1-88). Description: HPV1a E7 small-molecule binders, primary screen, biochemical, small-molecule microarray, residues 1-88, 635 nm (AID 1129). The conditions noted are these: small-molecule microarray binding, fluorescence 635 nm; higher = more signal.
Assay [3] deals with Focal adhesion kinase 1 (Homo sapiens) (UniProt Q05397). Description: PTK2 protein binding on printed compound slides – biochemical, small-molecule microarray, 635/667 nm fluorescence, BSA, DTT, primary screen (AID 1130).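 Further: composite of spot emission at 667 nm and signal to noise over triplicate slides.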 The conditions noted are these: 635 nm fluorescence, higher = more signal.
In assay [4] the test system is Fibrinogen (Alexa647-labelled). Description: Alexa647-fibrinogen binding to printed small molecules – biochemical, small-molecule microarray, 635/667 nm fluorescence, artefact control for SMM control-protein annotation, profiling panel (AID 1131).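 Further: z-score merges 667 nm fluorescence with per-spot signal-to-noise over triplicate slides.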 The conditions noted are these: fibrinogen-A647 binding fluorescence, higher = more signal.
Assay [5] has as its target Follistatin (Homo sapiens) (UniProt P19883). Description: FST protein binding to printed compounds – biochemical, small-molecule microarray, 635/667 nm fluorescence, primary screen (AID 1132). The conditions noted are these: 635 nm fluorescence, higher = more signal.
Assay [6] addresses Fibroblast growth factor 2 (Homo sapiens) (UniProt P09038). The assay can be described thus: basic fibroblast growth factor binding to printed compounds – biochemical, small-molecule microarray, 635/667 nm fluorescence, primary screen (AID 1133). The conditions noted are these: FGF2, fluorescence 635/667, higher = more signal.
A short description of assay [7]: JC-1 mitochondrial potential readout, lung cancer cells – cell-based, A549, JC-1 fluorescence, basal, 24 h, 100 nL, profiling panel (AID 1138).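 Further: A549 lung adenocarcinoma cells under basal conditions with no added stimulus; test concentration not given here.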 The conditions noted are these: higher = more signal.
The test system of a further assay is Lefty1. The assay can be described thus: Lefty1 protein binding to printed compounds – biochemical, small-molecule microarray, 635/667 nm fluorescence, primary screen (AID 1139). The conditions noted are these: fluorescence 635/667, higher = more signal.
Assay [8] relates to wheat germ agglutinin (Triticum aestivum), Alexa647-labelled. Description: Alexa647-WGA lectin binding to printed small molecules – biochemical, small-molecule microarray, 635/667 nm fluorescence, artefact control for SMM control-protein annotation, profiling panel (AID 1140).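 Further: score merges 667 nm feature emission with signal to noise over triplicate slides.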 The conditions noted are these: WGA-A647 binding, 635 nm fluorescence, higher = more signal.
In assay [9] the target is Luciferin 4-monooxygenase (Photinus pyralis) (UniProt P08659). Description: inhibition of purified Photinus pyralis luciferase – biochemical, luminescence, purified enzyme, 2006 set, primary screen (AID 1141).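 Further: cell-free assay with purified firefly luciferase at 100 ng per well in PBS; test concentration not given here.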 The conditions noted are these: purified firefly luciferase, SteadyGlo luminescence, 30 min; higher = more signal, called active from +8 up or from −8 down.
The subject of assay [10] is Wnt5a (protein binding on small-molecule microarray). Description: small molecules binding Wnt5a protein – biophysical, small-molecule microarray, 635/667 nm fluorescence, primary screen (AID 1142).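 Further: fluorescence read at 667 nm with signal to noise per printed feature.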 The conditions noted are these: 635 nm fluorescence, higher = more signal.
A short description of assay [11]: ATP-based viability of Huh7 replicon cells – cell-based, CellTiter-Glo luminescence, basal, 48 h, cytotoxicity control for HCV replication inhibitor project, primary screen (AID 1143).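 Further: Huh7 hepatoma cells carrying a hepatitis C replication reporter with no stimulus; test concentration not given here.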 The conditions noted are these: higher = more signal, called active from +8 up or from −8 down. (In general: In antiviral work, replicon cells carry a viral genome segment that copies itself.)

Assay [12] is described as follows: Pseudomonas biofilm growth suppression – PAO1 strain, BacTiter-Glo luminescence, LB-PBS, primary screen (AID 1144). The conditions noted are these: P. aeruginosa PAO1 biofilm, 12 h, higher = more signal.
Assay [13] can be described thus: basal CRE-LacZ reporter activity in PC12 – cell-based, unstimulated, primary screen (AID 1145). The conditions noted are these: no forskolin, luminescence, 4.5 h, higher = more signal, called active from +8 up or from −8 down.
Assay [14] can be described thus: forskolin-driven CRE-LacZ activity in PC12 – cell-based, CRE-LacZ reporter, forskolin-stimulated, primary screen (AID 1146).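 Further: PC12 cells with 6xCRE LacZ reporter stimulated by forskolin 10 µM; beta-galactosidase reporter signal reflecting CREB driven transcription.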 The conditions noted are these: luminescence, 4.5 h, higher = more signal, called active from +8 up or from −8 down.
The target in assay [15] is Streptavidin (Streptomyces avidinii) (UniProt P22629). Description: compounds binding control protein streptavidin – biophysical, small-molecule microarray, 635/667 nm fluorescence, artefact control for SMM compound annotation, primary screen (AID 1147).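 Further: signal reflects streptavidin binding to arrayed compounds as a control protein.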 The conditions noted are these: higher = more signal.
A short description of assay [16]: probe aInhba binding on compound microarray – biochemical, small-molecule microarray, 635/667 nm fluorescence, primary screen (AID 1148).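 Further: score merges 667nm spot fluorescence with signal-to-noise for antibody binding to printed compounds.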 The conditions noted are these: higher = more signal.
Assay [17] deals with Torsin-1A (Homo sapiens) (UniProt O14656). Description: TOR1A wild-type binding on microarray – cell lysate, small-molecule microarray, lysate, 635/667 nm, primary screen (AID 1149). The conditions noted are these: COS7 hTOR1A-WT lysate, 635 nm fluorescence, higher = more signal.
Assay [18] has the same target. Description: torsin A mutant lysate binding on microarrays – cell lysate, small-molecule microarray, COS7 lysate, 635/667 nm fluorescence, primary screen (AID 1150).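 Further: score pools 667 nm emission and signal to noise measuring lysate protein binding.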 The conditions noted are these: COS7 hTOR1A mutant lysate, 635 nm fluorescence, higher = more signal.
Assay [19] has as its system Sonic hedgehog protein (Shh). Description: Sonic hedgehog microarray binding compounds – biochemical, small-molecule microarray, 635/667 nm fluorescence, primary screen (AID 1151).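 Further: Shh protein binding to compounds spotted on small-molecule microarray slides; score combines spot fluorescence intensity with signal-to-noise across triplicate slides.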 The conditions noted are these: 635 nm fluorescence, higher = more signal.

Chain of Luciferin 4-monooxygenase (Photinus pyralis) (P08659 whole entry, looked up): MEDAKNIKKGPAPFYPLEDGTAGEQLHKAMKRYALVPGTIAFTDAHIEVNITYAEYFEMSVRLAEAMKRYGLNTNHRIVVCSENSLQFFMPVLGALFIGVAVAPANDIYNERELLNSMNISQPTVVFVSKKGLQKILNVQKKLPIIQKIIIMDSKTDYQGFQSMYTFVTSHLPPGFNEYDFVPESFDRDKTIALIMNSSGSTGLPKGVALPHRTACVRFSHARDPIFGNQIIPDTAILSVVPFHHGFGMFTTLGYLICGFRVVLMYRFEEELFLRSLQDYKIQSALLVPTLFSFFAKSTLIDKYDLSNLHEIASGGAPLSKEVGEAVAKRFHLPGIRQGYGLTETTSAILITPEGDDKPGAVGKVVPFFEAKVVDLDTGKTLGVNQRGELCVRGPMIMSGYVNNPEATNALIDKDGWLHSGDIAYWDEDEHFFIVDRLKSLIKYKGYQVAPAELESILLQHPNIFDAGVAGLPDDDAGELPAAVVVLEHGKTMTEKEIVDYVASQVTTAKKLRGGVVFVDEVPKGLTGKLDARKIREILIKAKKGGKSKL
Chain of Torsin-1A (Homo sapiens) (O14656 whole entry, looked up): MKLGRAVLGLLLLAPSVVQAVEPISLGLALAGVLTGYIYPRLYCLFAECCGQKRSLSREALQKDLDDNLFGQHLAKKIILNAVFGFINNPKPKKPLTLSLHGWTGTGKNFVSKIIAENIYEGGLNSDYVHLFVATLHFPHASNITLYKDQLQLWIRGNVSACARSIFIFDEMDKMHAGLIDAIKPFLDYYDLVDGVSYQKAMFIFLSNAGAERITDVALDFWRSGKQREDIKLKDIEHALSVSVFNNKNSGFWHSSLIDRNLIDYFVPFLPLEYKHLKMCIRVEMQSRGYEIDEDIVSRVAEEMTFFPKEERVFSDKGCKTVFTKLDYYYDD
Chain of Follistatin (Homo sapiens) (P19883 whole entry, looked up): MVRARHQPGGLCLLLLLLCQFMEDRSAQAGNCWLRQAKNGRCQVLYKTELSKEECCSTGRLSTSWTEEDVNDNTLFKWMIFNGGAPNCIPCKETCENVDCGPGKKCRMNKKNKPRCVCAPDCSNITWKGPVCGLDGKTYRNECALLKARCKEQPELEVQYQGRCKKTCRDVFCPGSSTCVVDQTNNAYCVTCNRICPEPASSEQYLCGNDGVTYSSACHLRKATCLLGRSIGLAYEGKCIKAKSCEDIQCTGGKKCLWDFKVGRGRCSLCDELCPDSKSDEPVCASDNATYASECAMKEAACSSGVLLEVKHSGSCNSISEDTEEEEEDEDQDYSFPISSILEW
Chain of Fibroblast growth factor 2 (Homo sapiens) (P09038 whole entry, looked up): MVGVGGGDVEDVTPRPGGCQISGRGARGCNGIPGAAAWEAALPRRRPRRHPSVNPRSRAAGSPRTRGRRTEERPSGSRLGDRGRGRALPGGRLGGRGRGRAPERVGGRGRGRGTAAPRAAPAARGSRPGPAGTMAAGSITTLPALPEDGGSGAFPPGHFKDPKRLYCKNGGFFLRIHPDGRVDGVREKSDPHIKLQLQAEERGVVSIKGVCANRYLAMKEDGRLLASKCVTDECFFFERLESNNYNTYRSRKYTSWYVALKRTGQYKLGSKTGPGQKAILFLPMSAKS
Chain of Streptavidin (Streptomyces avidinii) (P22629 whole entry, looked up): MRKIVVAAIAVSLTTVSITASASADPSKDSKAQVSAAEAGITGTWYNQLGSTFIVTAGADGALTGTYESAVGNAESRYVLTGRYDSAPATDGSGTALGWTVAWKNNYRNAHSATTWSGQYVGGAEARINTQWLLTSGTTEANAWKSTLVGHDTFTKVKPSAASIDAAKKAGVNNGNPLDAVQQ
Chain of Focal adhesion kinase 1 (Homo sapiens) (Q05397 whole entry, looked up): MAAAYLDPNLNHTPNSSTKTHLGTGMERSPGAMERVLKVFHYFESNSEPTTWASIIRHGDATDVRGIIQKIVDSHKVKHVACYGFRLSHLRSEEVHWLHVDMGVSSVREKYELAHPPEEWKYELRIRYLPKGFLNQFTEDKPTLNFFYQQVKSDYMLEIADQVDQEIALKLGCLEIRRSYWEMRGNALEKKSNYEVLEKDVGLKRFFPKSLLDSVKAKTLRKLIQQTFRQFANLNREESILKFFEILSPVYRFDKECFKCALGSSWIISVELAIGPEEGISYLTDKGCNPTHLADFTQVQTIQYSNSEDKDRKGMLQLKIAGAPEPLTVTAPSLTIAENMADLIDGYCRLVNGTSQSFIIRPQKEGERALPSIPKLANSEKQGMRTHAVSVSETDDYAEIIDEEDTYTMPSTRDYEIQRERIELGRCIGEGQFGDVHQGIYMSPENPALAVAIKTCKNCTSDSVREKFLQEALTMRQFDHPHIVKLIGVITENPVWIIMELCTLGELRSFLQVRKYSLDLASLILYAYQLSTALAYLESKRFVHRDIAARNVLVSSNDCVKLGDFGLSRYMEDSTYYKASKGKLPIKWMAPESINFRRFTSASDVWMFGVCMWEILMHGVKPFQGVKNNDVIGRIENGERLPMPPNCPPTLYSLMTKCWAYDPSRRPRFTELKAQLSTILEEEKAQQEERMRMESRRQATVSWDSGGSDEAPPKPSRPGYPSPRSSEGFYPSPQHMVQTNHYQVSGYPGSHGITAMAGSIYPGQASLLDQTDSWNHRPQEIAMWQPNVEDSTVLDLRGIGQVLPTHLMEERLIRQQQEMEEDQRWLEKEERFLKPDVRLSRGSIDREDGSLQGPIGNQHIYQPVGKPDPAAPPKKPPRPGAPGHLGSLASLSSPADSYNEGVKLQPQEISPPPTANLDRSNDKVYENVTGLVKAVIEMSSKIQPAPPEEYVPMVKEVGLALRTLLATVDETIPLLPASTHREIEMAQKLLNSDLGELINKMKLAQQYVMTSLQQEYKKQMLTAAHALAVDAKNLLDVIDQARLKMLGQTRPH

On to `COC(=O)CC=C[C@@H](C)[C@@H](C=NOC(C)CN1CCCc2nc(C)c(C)cc21)OC` (stereo not given in full), for which the composite z-score in assay [1] stood at 0.333; in assay [2], 0.464; in [3] it was 0.0673; in assay [4] it was 0.233; in [5], 0.6; in [6], 0.604. Besides, the composite z-score in the assay with Lefty1 is 0.677; in assay [8], -0.0665; in assay [10], 0.17; in [15], 1.21; in assay [16], 0.098; in the assay with Torsin-1A (Homo sapiens) [17], 0.254. In addition, the composite z-score in the assay with Torsin-1A (Homo sapiens) [18] is 0.0852; in [19], 0.655. Besides, the z-score in assay [7] was -0.27; in assay [9] it was 0.423 (inactive); in assay [11] it was 0.431 (inactive); in assay [12], 0.764 (inactive); in assay [13], -0.64 (inactive); in assay [14], 0.632 (inactive).

For `C#CCCCON=C1C[C@@H](O)[C@@H](O)[C@@H]2[C@@H]3C(=O)N(C(C)(C)C)C(=O)[C@@H]3CC[C@H]12`, the composite z-score in assay [1] is 0.0217; in [2], -0.204; in [3], -0.0811; in assay [4] it was 0.589; in [5], -0.861; in assay [6], -0.127. The composite z-score with Lefty1 is -0.912; in [8] it was 0.903; in assay [10], -0.19; in [15], 0.941; in assay [16], 0.0228; with Torsin-1A (Homo sapiens) [17] it was -0.309. Further, the composite z-score with Torsin-1A (Homo sapiens) [18] is -0.123; in [19], -0.914. Besides, the z-score in assay [7] is -0.049; in [9] it was 0.541 (inactive); in assay [11] it was 0.0285 (inactive); in [12], 0.189 (inactive); in assay [13], 0.608 (inactive); in assay [14], 0.0692 (inactive).

In the case of `COC(=O)[C@@H]1CC[C@H](C)[C@@H](c2ccc(C)cc2)N1C(=O)c1ccc(C=NO[C@@H]2O[C@H](COC(C)=O)[C@@H](OC(C)=O)[C@H](OC(C)=O)[C@H]2OC(C)=O)cc1`, the composite z-score in [1] is 2.08; in assay [2] it was 0.68; in assay [3] it was -0.169; in [4], 0.926; in assay [5], 0.551; in [6], 0.336. Moreover, the composite z-score with Lefty1 was 1.06; in [8], 0.347; in [10] it was -0.0196; in assay [15] it was 0.253; in assay [16], -0.0986; with Torsin-1A (Homo sapiens) [17] it was 0.203. Besides, the composite z-score with Torsin-1A (Homo sapiens) [18] was found to be 0.121; in assay [19], 0.891. The z-score is 0.0992 in assay [7]; 0.945 (inactive) in [9]; -3.41 (inactive) in assay [11]; -0.553 (inactive) in assay [12]; 2.22 (inactive) in assay [13]; -0.138 (inactive) in assay [14].

On to `CCOC(=O)[C@H](Cc1ccccc1)NC(=O)CCC1CC(OC(=O)NCc2ccc3c(c2)OCO3)CC2(CCCC(COC(=O)NCCC(C)C)O2)O1` (stereo not given in full), for which the composite z-score in assay [1] came to 0.408; in [2], 0.57; in [3], 0.234; in assay [4], 0.894; in [5] it was 0.443; in assay [6], 1.06. Besides, the composite z-score worked out at 0.722 in the assay with Lefty1; 0.531 in assay [8]; 0.403 in assay [10]; 0.789 in [15]; 0.0471 in assay [16]; 0.399 in the assay with Torsin-1A (Homo sapiens) [17]. Also, the values for the composite z-score (with Torsin-1A (Homo sapiens) [18]; in [19]) were 0.418 and 1.74, respectively. In addition, the z-score was -0.549 in assay [7]; 0.906 (inactive) in assay [9]; -1.05 (inactive) in assay [11]; -0.749 (inactive) in [12]; -0.254 (inactive) in [13]; 0.0924 (inactive) in assay [14].

Consider `O=C1C[C@@H](O)[C@@H](O)[C@@H]2[C@@H]3C(=O)N(Cc4ccccc4)C(=O)[C@@H]3CC[C@@H]12`, for which the composite z-score in assay [1] was determined as 0.467; in assay [2] it was 0.789; in assay [3], 0.0901; in [4], 0.547; in assay [5], 0.892; in [6], 0.895. For the same molecule, the composite z-score was 0.551 with Lefty1; 0.0697 in assay [8]; 0.19 in assay [10]; 0.413 in [15]; 0.0391 in [16]; 0.498 with Torsin-1A (Homo sapiens) [17]. In addition, the composite z-score with Torsin-1A (Homo sapiens) [18] was determined as 0.35; in assay [19], 0.772. In addition, the z-score in [7] is -0.305; in assay [9] it was -0.0665 (inactive); in assay [11], 0.398 (inactive); in [12], -0.593 (inactive); in [13] it was 1.06 (inactive); in assay [14], 0.113 (inactive).
